A short description of assay [1]: Cytotoxicity counterscreen for inhibitors of SARS-CoV-2 cell entry (AID 1645845). Also: nearly all actives have a fitted effect of over 50% in size. The method in brief:
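HEK293-ACE2 cells (Expi293F stably expressing human ACE2) seeded overnight, then compound for 1 h plus 48 h at 37C. Viability as ATP content by luminescence; normalized to wells with cells and media-only wells.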
(A counterscreen serves to expose hits that act by an unwanted route or on another target.)

The nature of assay [2]: Confirmatory qHTS for VERO E6 Cytotoxicity Assay: Counterscreen for SARS-CoV-2 CPE Assay (AID 1508605). Also: series mostly up to about 20 µM; nearly all actives have a fitted effect of over 60% in size. In general terms: Quantitative high-throughput screening tests each substance at several concentrations.
Assay [3] in a line: Confirmatory qHTS for activators (rescue) of SARS-CoV-2 Cytopathic Effect (CPE) (AID 1508606). Also: potency is read from the fitted curve at half-maximal effect; nearly all actives have a fitted effect of over 70% in size.
In assay [4] the target is Glutathione peroxidase 1 (Homo sapiens) (UniProt P07203). The assay can be described thus: Primary qHTS Assay for Inhibitors of Recombinant Selenoprotein Glutathione Peroxidase 1 (GPX1) (AID 1845191; active = well fitted inhibition curve with a large enough effect; also: nearly all actives have a fitted effect of over 65% in size). The method in brief:
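GR-coupled assay: compounds preincubated 30 min at room temperature with GPX1, then reaction started with CHP; final 10 nM GPX1, 1 mM GSH, 0.5 mM CHP, 0.5 mM NADPH, 100 nM GR, 0.01% BSA, pH 7.5 Tris buffer. NADPH fluorescence (340/450 nm) read at 0 and 15 min.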

Inconclusive results are not listed. A call without a number means that no potency is given here. Calls of active or inactive are those of the source. Unless noted, calls follow the shape of the full dose curve.

Chain of Glutathione peroxidase 1 (Homo sapiens) (P07203 whole entry, looked up): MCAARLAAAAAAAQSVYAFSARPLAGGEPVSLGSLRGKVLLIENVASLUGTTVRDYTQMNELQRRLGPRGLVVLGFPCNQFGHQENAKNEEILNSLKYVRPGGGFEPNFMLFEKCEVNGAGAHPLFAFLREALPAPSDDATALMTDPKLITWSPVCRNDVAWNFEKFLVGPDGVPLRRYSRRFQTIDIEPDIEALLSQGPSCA

Take `CCC(=O)NS(=O)(=O)c1ccc(-c2c(-c3ccccc3)noc2C)cc1`: the Potency entry in assay [1] was “inactive”.

`CC(=O)O[C@@H]1CC2C(C)(C)C(=O)C=C[C@]2(C)C2CC[C@]3(C)C(=CC(=O)O[C@H]3c3ccoc3)[C@@]21C` (some centres undefined): the Potency entry in assay [2] and in assay [4] was “inactive” throughout. The Potency in assay [3] was 11.2 µM (active).

The values are drawn from PubChem BioAssay (NCATS).
